# In publication PMC7862700, “An all-to-all approach to the identification of sequence-specific readers for epigenetic DNA modifications on cytosine”:
# What was measured:
# Assay in all cases: DAPPL (digital affinity profiling via proximity ligation, sequencing); 10 mM Tris-HCl pH 7.5, 50 mM NaCl, 1 mM DTT, 4% glycerol, room temperature, 30 min; GST-TFs on glutathione beads, 16-mer random dsDNA library, 0.1% formaldehyde crosslink after washing; high values mean tight binding
# FLI1 = target: T1, FLI1 (Homo sapiens, UniProt Q01543 1-452); conditions: protein: recombinant; tags: N-terminal GST; dsDNA, one strand shown
# T1 sequence: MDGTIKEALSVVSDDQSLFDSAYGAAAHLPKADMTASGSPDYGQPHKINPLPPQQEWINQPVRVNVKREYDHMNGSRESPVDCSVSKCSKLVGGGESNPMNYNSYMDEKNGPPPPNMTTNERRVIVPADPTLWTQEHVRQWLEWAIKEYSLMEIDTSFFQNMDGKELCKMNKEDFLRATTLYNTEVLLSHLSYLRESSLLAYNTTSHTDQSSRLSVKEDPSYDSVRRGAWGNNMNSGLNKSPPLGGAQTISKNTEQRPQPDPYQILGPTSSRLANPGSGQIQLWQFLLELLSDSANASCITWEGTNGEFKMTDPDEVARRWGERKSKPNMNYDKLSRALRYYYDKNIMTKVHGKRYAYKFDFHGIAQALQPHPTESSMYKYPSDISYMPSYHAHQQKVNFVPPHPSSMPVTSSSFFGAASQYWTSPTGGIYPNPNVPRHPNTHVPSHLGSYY
# In short: (§1)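 Pools of DNA-barcoded human transcription factors, expressed in yeast as GST fusions on glutathione beads and combined with a tag-only sample, were incubated with 200 nmole of a 16-mer random double-stranded DNA library. Incubation took 30 min at room temperature in Tris/NaCl/DTT/glycerol buffer and was followed by washing, 0.1% formaldehyde crosslinking, proximity ligation (BsaI/T4 ligase, 1 h, 37 °C), PCR amplification and sequencing on an Illumina NextSeq500. Binding signal is the ratio of a hexamer's read frequency for a factor to its frequency for the tag-only sample.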
# ELK1 = target: T2, ELK1 (Homo sapiens, UniProt P19419 1-428); conditions: protein: recombinant; tags: N-terminal GST; dsDNA, one strand shown
# T2 sequence: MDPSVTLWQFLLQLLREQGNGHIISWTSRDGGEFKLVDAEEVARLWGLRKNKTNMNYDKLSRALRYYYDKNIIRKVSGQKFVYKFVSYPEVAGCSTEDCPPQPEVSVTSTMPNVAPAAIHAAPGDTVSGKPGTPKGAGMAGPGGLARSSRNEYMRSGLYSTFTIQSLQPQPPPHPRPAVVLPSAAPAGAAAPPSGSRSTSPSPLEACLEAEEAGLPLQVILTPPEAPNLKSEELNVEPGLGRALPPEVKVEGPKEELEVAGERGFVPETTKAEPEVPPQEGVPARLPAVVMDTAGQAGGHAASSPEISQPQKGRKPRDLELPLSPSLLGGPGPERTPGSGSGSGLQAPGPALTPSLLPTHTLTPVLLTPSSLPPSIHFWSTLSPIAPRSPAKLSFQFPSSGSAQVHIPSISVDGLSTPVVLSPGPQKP
# In short: as §1
# GABPA = target: T3, GABPA (Homo sapiens, UniProt Q06546 1-454); conditions: protein: recombinant; tags: N-terminal GST; dsDNA, one strand shown
# T3 sequence: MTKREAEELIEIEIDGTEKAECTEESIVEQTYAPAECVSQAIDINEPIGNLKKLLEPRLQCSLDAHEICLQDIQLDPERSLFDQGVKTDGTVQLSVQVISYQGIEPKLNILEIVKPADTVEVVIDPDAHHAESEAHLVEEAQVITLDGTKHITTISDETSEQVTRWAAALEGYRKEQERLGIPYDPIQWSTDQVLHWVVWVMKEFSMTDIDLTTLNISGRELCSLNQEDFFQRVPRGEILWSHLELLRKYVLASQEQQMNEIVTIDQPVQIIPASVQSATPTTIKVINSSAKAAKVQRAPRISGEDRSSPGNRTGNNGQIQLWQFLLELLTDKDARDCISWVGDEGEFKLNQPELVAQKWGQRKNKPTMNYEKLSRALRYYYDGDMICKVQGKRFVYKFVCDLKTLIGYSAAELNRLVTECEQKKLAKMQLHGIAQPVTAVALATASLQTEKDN
# In short: as §1
# ERG = target: T4, ERG (Homo sapiens, UniProt P11308 1-479); conditions: protein: recombinant; tags: N-terminal GST; dsDNA, one strand shown
# T4 sequence: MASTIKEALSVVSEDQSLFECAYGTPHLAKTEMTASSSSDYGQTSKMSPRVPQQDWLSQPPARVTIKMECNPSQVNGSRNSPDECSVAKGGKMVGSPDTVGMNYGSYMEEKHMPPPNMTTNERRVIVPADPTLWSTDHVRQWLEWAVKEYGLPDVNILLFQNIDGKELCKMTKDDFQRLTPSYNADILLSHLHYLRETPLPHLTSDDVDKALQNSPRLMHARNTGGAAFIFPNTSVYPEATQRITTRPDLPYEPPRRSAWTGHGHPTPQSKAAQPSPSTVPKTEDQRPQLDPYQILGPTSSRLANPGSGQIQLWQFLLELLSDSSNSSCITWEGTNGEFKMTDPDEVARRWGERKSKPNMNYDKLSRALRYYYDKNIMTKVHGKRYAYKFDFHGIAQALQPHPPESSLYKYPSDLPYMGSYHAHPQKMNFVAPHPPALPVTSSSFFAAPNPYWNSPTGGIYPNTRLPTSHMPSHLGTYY
# In short: as §1
# ELF1 = ELF1 (Homo sapiens, UniProt P32519 1-619); conditions: protein: recombinant; tags: N-terminal GST; dsDNA, one strand shown
# In short: as §1
# EHF = target: T5, EHF (Homo sapiens, UniProt Q9NZC4 1-300); conditions: protein: recombinant; tags: N-terminal GST; dsDNA, one strand shown
# T5 sequence: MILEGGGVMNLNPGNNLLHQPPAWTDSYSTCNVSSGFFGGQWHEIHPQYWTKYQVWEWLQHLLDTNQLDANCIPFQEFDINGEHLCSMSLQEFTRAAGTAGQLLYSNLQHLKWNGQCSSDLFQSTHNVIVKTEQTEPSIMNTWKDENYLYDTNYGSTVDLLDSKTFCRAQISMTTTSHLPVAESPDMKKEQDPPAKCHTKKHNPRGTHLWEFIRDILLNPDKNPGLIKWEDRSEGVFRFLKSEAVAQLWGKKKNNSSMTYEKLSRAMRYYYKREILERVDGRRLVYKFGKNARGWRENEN
# In short: as §1
# SPI1 = SPI1 (Homo sapiens, UniProt P17947 1-270); conditions: protein: recombinant; tags: N-terminal GST; dsDNA, one strand shown
# In short: as §1
# SPIB = SPIB (Homo sapiens, UniProt Q01892 1-262); conditions: protein: recombinant; tags: N-terminal GST; dsDNA, one strand shown
# In short: as §1
# ELK3 = target: T6, ELK3 (Homo sapiens, UniProt P41970 1-407); conditions: protein: recombinant; tags: N-terminal GST; dsDNA, one strand shown
# T6 sequence: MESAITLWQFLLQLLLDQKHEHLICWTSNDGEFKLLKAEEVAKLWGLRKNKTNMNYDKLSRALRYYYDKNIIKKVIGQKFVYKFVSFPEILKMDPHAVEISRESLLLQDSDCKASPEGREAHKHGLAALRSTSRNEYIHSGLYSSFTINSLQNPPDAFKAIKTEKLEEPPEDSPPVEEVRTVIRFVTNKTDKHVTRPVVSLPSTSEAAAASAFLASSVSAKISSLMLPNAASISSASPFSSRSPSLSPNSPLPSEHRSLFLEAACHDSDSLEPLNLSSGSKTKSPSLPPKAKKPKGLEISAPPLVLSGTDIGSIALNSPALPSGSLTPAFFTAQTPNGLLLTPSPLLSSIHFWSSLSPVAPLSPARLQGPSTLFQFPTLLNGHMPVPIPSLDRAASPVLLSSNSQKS
# In short: as §1
# FEV = target: T7, FEV (Homo sapiens, UniProt Q99581 1-238); conditions: protein: recombinant; tags: N-terminal GST; dsDNA, one strand shown
# T7 sequence: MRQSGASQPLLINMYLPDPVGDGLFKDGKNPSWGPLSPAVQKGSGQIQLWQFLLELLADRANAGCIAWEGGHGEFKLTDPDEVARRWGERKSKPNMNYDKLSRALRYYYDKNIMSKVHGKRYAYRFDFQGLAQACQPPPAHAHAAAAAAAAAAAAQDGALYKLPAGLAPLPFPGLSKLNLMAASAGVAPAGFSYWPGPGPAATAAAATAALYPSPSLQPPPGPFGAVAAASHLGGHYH
# In short: as §1
# ETV5 = ETV5 (Homo sapiens, UniProt P41161 1-510); conditions: protein: recombinant; tags: N-terminal GST; dsDNA, one strand shown
# In short: as §1
# HSF1 = HSF1 (Homo sapiens, UniProt Q00613 1-529); conditions: protein: recombinant; tags: N-terminal GST; chain copies: 3; dsDNA, one strand shown
# In short: as §1
# SPIC = target: T8, SPIC (Homo sapiens, UniProt Q8N5J4 1-248); conditions: protein: recombinant; tags: N-terminal GST; dsDNA, one strand shown
# T8 sequence: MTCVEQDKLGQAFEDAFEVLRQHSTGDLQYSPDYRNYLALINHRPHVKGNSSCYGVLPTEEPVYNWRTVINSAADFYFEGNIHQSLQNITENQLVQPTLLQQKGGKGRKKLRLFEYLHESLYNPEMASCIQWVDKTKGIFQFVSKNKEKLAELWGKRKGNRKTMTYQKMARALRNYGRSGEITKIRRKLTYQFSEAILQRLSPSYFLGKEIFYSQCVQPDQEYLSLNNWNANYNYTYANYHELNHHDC
# In short: as §1
# ELF4 = ELF4 (Homo sapiens, UniProt Q99607 1-663); conditions: protein: recombinant; tags: N-terminal GST; dsDNA, one strand shown
# In short: as §1
# ELK4 = target: T9, ELK4 (Homo sapiens, UniProt P28324-2 1-405); conditions: protein: recombinant; tags: N-terminal GST; dsDNA, one strand shown
# T9 sequence: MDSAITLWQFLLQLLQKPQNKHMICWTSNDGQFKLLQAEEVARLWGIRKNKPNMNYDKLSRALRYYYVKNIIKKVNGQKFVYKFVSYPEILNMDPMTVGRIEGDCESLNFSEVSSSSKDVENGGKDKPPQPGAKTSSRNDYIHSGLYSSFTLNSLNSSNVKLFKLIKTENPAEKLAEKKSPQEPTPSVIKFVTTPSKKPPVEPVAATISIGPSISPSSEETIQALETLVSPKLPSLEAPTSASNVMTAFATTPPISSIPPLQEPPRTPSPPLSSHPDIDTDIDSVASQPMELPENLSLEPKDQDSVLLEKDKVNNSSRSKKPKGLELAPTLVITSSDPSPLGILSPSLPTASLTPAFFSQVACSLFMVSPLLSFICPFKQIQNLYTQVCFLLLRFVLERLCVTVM
# In short: as §1
# ETV2 = target: T10, ETV2 (Homo sapiens, UniProt O00321 1-342); conditions: protein: recombinant; tags: N-terminal GST; dsDNA, one strand shown
# T10 sequence: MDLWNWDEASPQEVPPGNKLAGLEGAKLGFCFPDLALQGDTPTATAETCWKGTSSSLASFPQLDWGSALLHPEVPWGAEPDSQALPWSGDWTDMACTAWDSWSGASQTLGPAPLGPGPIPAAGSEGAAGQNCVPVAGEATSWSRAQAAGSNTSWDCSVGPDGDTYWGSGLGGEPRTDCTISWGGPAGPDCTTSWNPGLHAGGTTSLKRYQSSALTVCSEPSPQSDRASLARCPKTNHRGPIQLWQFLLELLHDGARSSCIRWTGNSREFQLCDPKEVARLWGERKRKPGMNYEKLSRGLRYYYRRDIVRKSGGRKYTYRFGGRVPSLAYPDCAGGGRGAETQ
# In short: as §1
# ELF3 = target: T11, ELF3 (Homo sapiens, UniProt P78545 1-371); conditions: protein: recombinant; tags: N-terminal GST; dsDNA, one strand shown
# T11 sequence: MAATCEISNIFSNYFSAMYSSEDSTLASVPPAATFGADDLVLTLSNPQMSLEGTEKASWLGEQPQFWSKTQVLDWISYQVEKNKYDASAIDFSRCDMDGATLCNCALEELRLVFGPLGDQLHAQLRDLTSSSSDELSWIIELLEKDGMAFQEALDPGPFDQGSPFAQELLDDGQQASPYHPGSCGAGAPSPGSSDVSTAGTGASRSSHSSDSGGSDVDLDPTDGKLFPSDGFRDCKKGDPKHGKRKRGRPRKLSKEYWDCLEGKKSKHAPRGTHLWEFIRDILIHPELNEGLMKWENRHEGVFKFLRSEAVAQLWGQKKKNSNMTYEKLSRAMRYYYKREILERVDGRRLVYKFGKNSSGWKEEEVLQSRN
# In short: as §1
# CRX = CRX (Homo sapiens, UniProt O43186 1-299); conditions: protein: recombinant; tags: N-terminal GST; dsDNA, one strand shown
# In short: as §1
# ETV1 = ETV1 (Homo sapiens, UniProt P50549 1-477); conditions: protein: recombinant; tags: N-terminal GST; dsDNA, one strand shown
# In short: as §1
# Sequence of ETV1 (P50549 whole entry): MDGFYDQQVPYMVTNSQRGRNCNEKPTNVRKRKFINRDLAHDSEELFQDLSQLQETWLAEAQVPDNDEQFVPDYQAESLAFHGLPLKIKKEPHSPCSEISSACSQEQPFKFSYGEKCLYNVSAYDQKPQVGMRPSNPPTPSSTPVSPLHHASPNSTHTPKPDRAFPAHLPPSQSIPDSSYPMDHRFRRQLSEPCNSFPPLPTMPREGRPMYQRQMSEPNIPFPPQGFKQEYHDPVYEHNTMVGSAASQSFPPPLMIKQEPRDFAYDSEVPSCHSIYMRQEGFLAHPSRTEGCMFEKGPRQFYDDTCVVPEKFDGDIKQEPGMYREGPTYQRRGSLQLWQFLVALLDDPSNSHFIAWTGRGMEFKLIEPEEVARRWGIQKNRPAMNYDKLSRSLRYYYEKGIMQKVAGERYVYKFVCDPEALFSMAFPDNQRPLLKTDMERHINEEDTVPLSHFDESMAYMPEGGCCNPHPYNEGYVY
# Sequence of ELF4 (Q99607 whole entry): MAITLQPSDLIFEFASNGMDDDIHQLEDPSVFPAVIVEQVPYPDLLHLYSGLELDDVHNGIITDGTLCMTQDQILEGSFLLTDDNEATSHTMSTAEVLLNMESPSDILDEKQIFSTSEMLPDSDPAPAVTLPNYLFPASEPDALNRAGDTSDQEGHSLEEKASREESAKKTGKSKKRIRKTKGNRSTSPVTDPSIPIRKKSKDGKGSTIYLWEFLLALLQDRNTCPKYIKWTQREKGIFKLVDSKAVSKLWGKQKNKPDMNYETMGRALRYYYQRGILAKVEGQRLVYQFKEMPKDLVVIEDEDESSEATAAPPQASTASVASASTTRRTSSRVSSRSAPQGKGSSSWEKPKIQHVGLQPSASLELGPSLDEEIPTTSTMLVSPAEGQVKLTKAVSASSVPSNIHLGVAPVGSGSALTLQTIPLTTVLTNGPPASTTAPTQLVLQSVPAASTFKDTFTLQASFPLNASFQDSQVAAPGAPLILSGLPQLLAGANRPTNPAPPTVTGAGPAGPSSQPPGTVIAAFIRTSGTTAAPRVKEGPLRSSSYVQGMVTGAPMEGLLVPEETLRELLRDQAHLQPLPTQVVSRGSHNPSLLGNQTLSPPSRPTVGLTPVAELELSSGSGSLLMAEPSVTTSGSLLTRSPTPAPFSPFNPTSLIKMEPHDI
# Sequence of SPIB (Q01892 whole entry): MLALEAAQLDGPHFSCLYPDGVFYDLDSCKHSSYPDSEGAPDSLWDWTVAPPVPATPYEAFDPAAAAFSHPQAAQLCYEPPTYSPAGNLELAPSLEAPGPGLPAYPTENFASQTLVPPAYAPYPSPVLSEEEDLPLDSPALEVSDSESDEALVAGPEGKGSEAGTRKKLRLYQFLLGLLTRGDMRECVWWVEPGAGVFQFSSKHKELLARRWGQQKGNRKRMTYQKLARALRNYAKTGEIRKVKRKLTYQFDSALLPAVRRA
# Sequence of ELF1 (P32519 whole entry): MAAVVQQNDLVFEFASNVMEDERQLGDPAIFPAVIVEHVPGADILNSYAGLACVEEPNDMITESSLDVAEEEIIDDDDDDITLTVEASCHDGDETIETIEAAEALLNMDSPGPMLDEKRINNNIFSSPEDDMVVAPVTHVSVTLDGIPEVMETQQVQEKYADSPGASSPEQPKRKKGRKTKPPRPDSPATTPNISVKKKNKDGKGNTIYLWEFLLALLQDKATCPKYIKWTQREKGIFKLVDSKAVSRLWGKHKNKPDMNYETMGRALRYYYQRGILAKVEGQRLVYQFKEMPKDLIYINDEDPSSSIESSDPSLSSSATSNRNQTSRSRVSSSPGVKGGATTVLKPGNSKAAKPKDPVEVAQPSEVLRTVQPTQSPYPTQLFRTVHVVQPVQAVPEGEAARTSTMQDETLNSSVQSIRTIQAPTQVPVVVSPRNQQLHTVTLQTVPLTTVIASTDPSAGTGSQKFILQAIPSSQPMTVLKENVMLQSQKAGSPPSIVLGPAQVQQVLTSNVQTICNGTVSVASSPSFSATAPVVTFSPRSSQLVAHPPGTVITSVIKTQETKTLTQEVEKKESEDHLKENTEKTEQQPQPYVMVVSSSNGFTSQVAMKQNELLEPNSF
# Sequence of ETV5 (P41161 whole entry): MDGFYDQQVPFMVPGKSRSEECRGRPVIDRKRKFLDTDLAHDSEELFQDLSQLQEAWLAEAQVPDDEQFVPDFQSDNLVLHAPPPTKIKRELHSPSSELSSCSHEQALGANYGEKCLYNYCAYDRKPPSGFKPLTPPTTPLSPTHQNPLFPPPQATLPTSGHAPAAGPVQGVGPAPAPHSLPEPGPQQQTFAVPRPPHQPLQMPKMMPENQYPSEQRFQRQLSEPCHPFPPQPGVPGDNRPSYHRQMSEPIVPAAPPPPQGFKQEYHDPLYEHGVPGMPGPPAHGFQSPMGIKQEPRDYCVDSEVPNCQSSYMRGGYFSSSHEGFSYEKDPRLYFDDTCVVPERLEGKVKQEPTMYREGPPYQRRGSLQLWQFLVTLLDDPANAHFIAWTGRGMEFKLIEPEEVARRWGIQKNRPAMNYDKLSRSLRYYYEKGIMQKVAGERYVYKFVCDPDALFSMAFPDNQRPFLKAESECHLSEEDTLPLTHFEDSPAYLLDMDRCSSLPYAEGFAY
# Sequence of CRX (O43186 whole entry): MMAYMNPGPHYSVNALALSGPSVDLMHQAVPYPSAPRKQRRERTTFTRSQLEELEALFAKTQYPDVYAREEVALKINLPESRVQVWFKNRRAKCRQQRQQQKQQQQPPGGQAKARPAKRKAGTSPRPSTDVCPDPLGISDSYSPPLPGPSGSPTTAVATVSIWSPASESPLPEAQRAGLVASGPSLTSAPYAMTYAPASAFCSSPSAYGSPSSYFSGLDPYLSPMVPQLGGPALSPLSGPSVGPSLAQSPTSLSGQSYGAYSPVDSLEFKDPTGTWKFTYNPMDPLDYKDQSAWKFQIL
# Sequence of HSF1 (Q00613 whole entry): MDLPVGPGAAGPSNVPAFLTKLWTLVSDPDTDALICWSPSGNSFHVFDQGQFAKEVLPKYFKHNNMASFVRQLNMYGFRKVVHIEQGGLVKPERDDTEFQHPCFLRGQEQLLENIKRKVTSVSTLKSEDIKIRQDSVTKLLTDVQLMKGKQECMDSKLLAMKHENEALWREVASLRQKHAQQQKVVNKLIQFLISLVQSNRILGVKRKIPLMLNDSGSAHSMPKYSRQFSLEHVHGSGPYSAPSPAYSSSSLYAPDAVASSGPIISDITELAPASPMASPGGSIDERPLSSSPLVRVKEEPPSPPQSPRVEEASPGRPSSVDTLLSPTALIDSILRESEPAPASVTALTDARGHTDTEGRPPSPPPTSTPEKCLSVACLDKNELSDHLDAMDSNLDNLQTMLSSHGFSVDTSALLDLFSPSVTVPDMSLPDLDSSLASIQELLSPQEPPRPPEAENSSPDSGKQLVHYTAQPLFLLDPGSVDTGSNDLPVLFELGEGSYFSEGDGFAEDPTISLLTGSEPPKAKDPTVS
sequence,measurement,setting,value
TTAAAC,binding signal,FLI1,"1.22 fold enrichment (6-mer frequency, TF over GST control)"
same,binding signal,ELK1,"1.18 fold enrichment (6-mer frequency, TF over GST control)"
same,binding signal,GABPA,"1.2 fold enrichment (6-mer frequency, TF over GST control)"
same,binding signal,ERG,"1.25 fold enrichment (6-mer frequency, TF over GST control)"
same,binding signal,ELF1,"1.23 fold enrichment (6-mer frequency, TF over GST control)"
same,binding signal,EHF,"1.26 fold enrichment (6-mer frequency, TF over GST control)"
same,binding signal,SPI1,"1.24 fold enrichment (6-mer frequency, TF over GST control)"
same,binding signal,SPIB,"1.26 fold enrichment (6-mer frequency, TF over GST control)"
same,binding signal,ELK3,"1.31 fold enrichment (6-mer frequency, TF over GST control)"
same,binding signal,FEV,"1.21 fold enrichment (6-mer frequency, TF over GST control)"
same,binding signal,ETV5,"1.29 fold enrichment (6-mer frequency, TF over GST control)"
same,binding signal,HSF1,"1.7 fold enrichment (6-mer frequency, TF over GST control)"
same,binding signal,SPIC,"1.05 fold enrichment (6-mer frequency, TF over GST control)"
same,binding signal,ELF4,"1.21 fold enrichment (6-mer frequency, TF over GST control)"
same,binding signal,ELK4,"1.26 fold enrichment (6-mer frequency, TF over GST control)"
same,binding signal,ETV2,"1.26 fold enrichment (6-mer frequency, TF over GST control)"
same,binding signal,ELF3,"1.19 fold enrichment (6-mer frequency, TF over GST control)"
same,binding signal,CRX,"2.58 fold enrichment (6-mer frequency, TF over GST control)"
same,binding signal,ETV1,"1.24 fold enrichment (6-mer frequency, TF over GST control)"
